Bioassay records from PubChem.
Shown are actives, neighbours in structure and some others; about 1.7% of the full set was active somewhere.
GLP1R inv ag: inverse agonists of human GLP-1 receptor; P43220; HEK293 GLP-1R CRE-luciferase, luminescence, 24 h; GLP-1R form is constitutively active; Potency, µM (series often up to 38.3 µM), usual class: inhibitors; 1.6% of 410,000 active; AID 624417; also: nearly all actives have a fitted effect of over 55% in size
Target sequence (P43220 whole entry, looked up): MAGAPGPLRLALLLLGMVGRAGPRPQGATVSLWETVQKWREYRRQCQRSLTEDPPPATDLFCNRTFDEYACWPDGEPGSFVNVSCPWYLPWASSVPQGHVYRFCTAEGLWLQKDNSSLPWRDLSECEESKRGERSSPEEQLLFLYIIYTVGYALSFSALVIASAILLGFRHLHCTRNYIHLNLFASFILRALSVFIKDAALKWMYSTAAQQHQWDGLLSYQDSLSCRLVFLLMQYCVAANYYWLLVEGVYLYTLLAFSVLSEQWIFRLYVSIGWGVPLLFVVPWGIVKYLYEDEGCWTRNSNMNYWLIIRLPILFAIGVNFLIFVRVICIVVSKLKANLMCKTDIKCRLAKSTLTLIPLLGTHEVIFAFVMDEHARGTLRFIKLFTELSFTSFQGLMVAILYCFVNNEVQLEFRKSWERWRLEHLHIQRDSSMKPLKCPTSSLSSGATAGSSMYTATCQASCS
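Readout was luciferase luminescence, measured 12 min after detection reagent at room temperature. Beforehand, GLP-1R reporter HEK293 cells had sat 12 h, then received compounds for 24 hr at 37 deg C.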
GLP-1R agonist: activates the human GLP-1 receptor; HEK293 GLP-1R CRE-luciferase, luminescence, 4-6 h; cells express a hypersensitive GLP-1R form; Potency, µM (top dose mostly 45.6 µM), hits mostly activators; 0.007% of 380,000 active; AID 624172
HEK293 tox: cytotoxicity in counter-screen for GLP-1R inverse agonists. HEK293 cAMP-luciferase reporter cells, luminescence, 24 h. Potency, µM (doses to about 38.3 µM), most hits filed as inhibitors. 0.13% of 410,000 active;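 also: loss of luciferase light is scored as toxicity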
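Compound-treated cells are incubated 24 hr at 37 deg C under 5% CO2 after a 12 hour attachment period, then luciferase detection reagent is added and luminescence is measured following 12 min at room temperature; lowered signal indicates toxicity.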
A number is an active result; - = inactive; ? = inconclusive; . = no result given; [ ] = another dose, or the depositor's remark. Calls follow the shape of the dose curve; as a rule, active = well fitted curve in the direction sought with a large enough effect; inconclusive = small, poorly fitted or top-dose-only effect, or another doubt; inactive = no such curve, though single readings can be large; an effect the other way counts as inactive or inconclusive.

SMILES	GLP1R inv ag	GLP-1R agonist	HEK293 tox
CC1CCCC(C)N1C(=O)CSc1nnc(-c2c[nH]c3ccccc23)o1 (stereo not drawn)	-	-	-
COc1ccc(N(CC(=O)NC2CC3CCC2C3)S(=O)(=O)c2ccc(C)cc2)cc1 (stereo not drawn)	10µM	-	-
Cc1nc2sccn2c(=O)c1S(=O)(=O)NCc1ccc(F)cc1	-	.	-
CC(C)c1ccc(NC(=O)c2cnc3sc(N4CCCC4)nn3c2=O)cc1	-	.	-
CCC(=O)Nc1nc(CC(=O)Nc2ccccc2OC)cs1	-	-	-
Cc1cccc(N2CCN(C(=O)C3CCCN(C(=O)c4cc5sccc5n4C)C3)CC2)c1C (stereo not drawn)	?	.	-
N#Cc1c(-c2ccccc2)c(-c2ccccc2)nn(CC(=O)NNC(=O)Nc2ccc(Cl)cc2)c1=O	10µM	-	-
CCCCN1CC(c2nc3ccccc3n2CCCCOc2ccc(C)c(C)c2)CC1=O (stereo not drawn)	?	.	-
CCN1/C(=C/c2ccc3ccccc3[n+]2CCCS(=O)(=O)[O-])C=Cc2cc(C)ccc21	?	-	?
Cc1ccc(CN2CC(N3CCN(CC4CC4)CC3)CS2(=O)=O)cc1 (stereo not drawn)	-	-	-
Cn1c(=O)c2[nH]c(COc3ccc(C(C)(C)C)cc3)nc2n(C)c1=O	-	-	-
CC1(C)N=C(SCc2ccc(Cl)cc2)c2ccccc2N1	?	.	-
Cc1ccccc1OCCSc1nc2ccc(NC(=O)c3cccs3)cc2s1	13µM	.	-
CCCN(CC(=O)Nc1ccccc1OC)C(=O)c1cc(-c2cccs2)nn1-c1ccccc1	11µM	-	-
O=C(N/N=C/c1cccc2ccccc12)c1ccncc1	-	-	-
C[C@]12c3[nH]c4ccc(Cl)cc4c3CCN1C(=O)[C@@H](CC(=O)NCC13CC4CC(CC(C4)C1)C3)C[C@@H]2C(=O)N1CCCCC1	-	-	-
CN1/C(=C\C(=O)CSc2nnc(N)s2)C(C)(C)c2ccccc21	-	-	-
COc1ccc(S(=O)(=O)N(C)C[C@H]2OCc3cnnn3CCCC(=O)N([C@@H](C)CO)C[C@H]2C)cc1	-	-	-
CO[C@@H]1[C@@H](OC2OC(C)C(OC3CC(C)(O)C(OC(=O)CC(C)C)C(C)O3)C(N(C)C)C2O)[C@@H](CC=O)C[C@@H](C)C(=O)/C=C\C2O[C@H]2C[C@@H](C)OC(=O)C[C@H]1OC(C)=O (stereo partly drawn)	.	-	.
O=S1(=O)N[C@H](Cc2ccccc2)COc2cccc(N3CCC[C@H]3CO)c21	-	-	-
Cc1ccc(NC(=O)C(=O)c2cc(C)n(-c3ccc(F)cc3)c2C)cc1C	?	.	-
COc1ccc(-c2c(C)nc3c(-c4ccccn4)cnn3c2N)cc1	?	-	10µM
O=C(Nc1ccccc1)c1cc(C2CCCCN2S(=O)(=O)c2cccs2)on1 (stereo not drawn)	-	-	-
CC1=NN(C(=O)CSCc2ccccc2)C(O)(c2ccc(Cl)cc2)C1 (stereo not drawn)	?	-	-
CC(C)c1ccc2occ(CC(=O)Nc3ccccc3Cl)c2c1	?	.	-
SMILES	GLP1R inv ag	GLP-1R agonist	HEK293 tox
Cc1cc(C)c(S(=O)(=O)N2CCCCC2)cc1N(C)S(=O)(=O)c1ccc(Cl)cc1	12.6µM	-	-
COc1ccc(N2C(=O)CS/C2=N\C(=S)Nc2ccccc2)cc1	13µM	-	?
O=C(c1ccc2c(c1)OCCO2)N1CCN(Cc2c(F)cccc2Cl)CC1	?	-	-
CN(C(=O)c1ccc2c(c1)N(Cc1ccccc1F)C(=O)c1ccccc1S2(=O)=O)C1CCCCC1	-	-	-
COc1cc(C)c(Cl)c(C)c1S(=O)(=O)NC1CC(C)(C)NC(C)(C)C1	5.6µM	-	-
O=C(CN1C(=O)c2ccccc2S1(=O)=O)c1ccc(OC(F)F)cc1	?	-	-
O=C(Cn1cnc2nc3c(cc2c1=O)CCCC3)Nc1ccc(F)cc1Cl	-	.	-
O=C(CSc1nccn1Cc1ccccc1)NCc1ccco1	-	.	-
CCS(=O)(=O)N1CCc2cc(C(=O)Nc3ccc(Br)cc3F)ccc21	-	.	-
Cc1cc(C)cc(OCC(O)CN2CCN(Cc3ccc4c(c3)OCO4)CC2)c1 (stereo not drawn)	2.2µM	-	-
Cc1ccc(-n2ncc3c(N4CCCCCC4)ncnc32)cc1Cl	?	.	-
Cc1cc(CC(C)C)n(-c2nc3ccccc3c(=O)n2OCc2ccccc2)n1	7.1µM	-	-
CCC1CCCCN1C(=O)CSc1nnc(-c2c[nH]c3ccccc23)o1 (stereo not drawn)	11µM	-	-
O=C(c1cc2c(s1)CCCC2)N1CCN(Cc2ccc3c(c2)OCO3)CC1	13µM	-	-
Cc1cccc(NC(=O)c2ccc3[nH]c(C)cc(=O)c3c2)c1	-	.	-
Cc1ccc(OCC(=O)Nc2ccc(S(=O)(=O)N(C)C3CCN(C)CC3)cc2)c(C)c1	2.24µM	-	-
Cc1ccc2nc(-c3ccc(NC(=O)CNC4CC4)cc3)sc2c1	13µM	-	-
COc1ccc(CNC(=O)/C=C/c2ccccc2[N+](=O)[O-])cc1	-	-	-
CNc1ncnc2sc(-c3ccccc3)cc12	-[0.307 µM]	?	-[0.307 µM]
CC1(C(=O)O)CCC2(C)CCC3(C)C(=CC(=O)[C@@H]4C5(C)CC[C@H](O[C@H]6O[C@H](C(=O)O)C(O)C(O)[C@H]6O[C@@H]6O[C@H](C(=O)O)C(O)C(O)C6O)C(C)(C)[C@@H]5CCC43C)[C@@H]2C1 (stereo partly drawn)	.	-	.
CCOc1cc(C)c(Cl)cc1S(=O)(=O)NC1CC(C)(C)NC(C)(C)C1	?	-	-
COCCNC(=O)C1CCN(Cc2cc3ccccc3n2Cc2ccc(C)cc2)CC1	10µM	.	-
CC(=O)c1nc2ccccc2n1CCc1ccccc1	?	-	-
COc1cccc(CNC(=O)CCC2CCCN(C(=O)CCC(F)(F)F)C2)c1 (stereo not drawn)	-	-	-
NC(Cc1ccc(C(F)(F)F)cc1)c1csc(NC(=O)Nc2ccccc2Cc2ccccc2)n1 (stereo not drawn)	?	-	?
SMILES	GLP1R inv ag	GLP-1R agonist	HEK293 tox
COc1ccc(/C=N/OCC(=O)NC(c2ccccc2)c2ccccc2)c(OC)c1	8.9µM	-	-
CSc1ccc(-c2nc3cccc(C)n3c2Nc2ccc3c(c2)OCO3)cc1	10µM	.	-
COc1cccc(C2c3[nH]c4ccccc4c3C[C@H]3C(=O)N(C4CC4)CC(=O)N23)c1 (stereo partly drawn)	-	-	-
CCOC(=O)C1(Cc2ccc(OC)cc2)CCN(C(=O)c2ccoc2C)CC1	?	-	-
COc1cc(C(CC(=O)Nc2ccc(C)c(F)c2)N2Cc3ccccc3C2=O)cc(OC)c1OC (stereo not drawn)	-	-	-
CCOC(=O)[C@@H]1[C@H]2COc3ccc(Br)cc3[C@@H]2N2C(=O)N(c3cccc(Cl)c3)C(=O)[C@@]12C	-	-	-
CNC(=S)N=Nc1c(O)[nH]c2ccccc12	-	-	11µM
O=C(C[n+]1ccccc1)N/N=C/c1ccc(Cl)cc1	-	-	-
COc1ccc(/C=N/NC(=O)c2cc(C)oc2C)cc1OCc1ccccc1	?	-	-
Cc1ccc(NC(=O)NCCN2CCN(c3ccccc3)CC2)cc1Cl	?	-	-
CCN(CC)CCNC(=O)c1cc2cc(Br)ccc2s1	3.16µM	-	-
CC(=O)c1nn(-c2ccccc2)cc1C(=O)c1cccc(Br)c1	-	-	-
